Test in all cases: DAPPL (digital affinity profiling via proximity ligation, sequencing); 10 mM Tris-HCl pH 7.5, 50 mM NaCl, 1 mM DTT, 4% glycerol, room temperature, 30 min; GST-TFs on glutathione beads, 16-mer random dsDNA library, 0.1% formaldehyde crosslink after washing; high values mean tight binding
What all share (conditions): protein: recombinant; tags: N-terminal GST; dsDNA, one strand shown

Test [1] concerns the target T1, ERF (Homo sapiens, UniProt P50548 1-548).
T1 sequence: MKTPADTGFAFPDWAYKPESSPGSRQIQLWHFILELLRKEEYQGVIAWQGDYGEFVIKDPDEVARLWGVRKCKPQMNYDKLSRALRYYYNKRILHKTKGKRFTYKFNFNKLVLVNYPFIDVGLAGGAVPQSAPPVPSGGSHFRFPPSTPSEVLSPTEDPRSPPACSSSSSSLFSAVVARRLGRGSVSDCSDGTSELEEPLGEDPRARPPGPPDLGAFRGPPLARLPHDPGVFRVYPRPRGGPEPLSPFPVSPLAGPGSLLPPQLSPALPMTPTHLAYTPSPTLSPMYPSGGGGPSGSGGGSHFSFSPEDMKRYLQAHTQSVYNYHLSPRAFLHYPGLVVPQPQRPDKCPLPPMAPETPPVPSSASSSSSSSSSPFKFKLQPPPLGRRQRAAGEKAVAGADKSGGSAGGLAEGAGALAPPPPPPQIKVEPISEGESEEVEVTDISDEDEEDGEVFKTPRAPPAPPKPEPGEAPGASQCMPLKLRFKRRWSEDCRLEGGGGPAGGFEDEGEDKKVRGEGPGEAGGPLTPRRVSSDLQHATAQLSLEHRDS
A digest of the protocol:
(§1)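 A tag-only sample was pooled with DNA-barcoded human transcription factors that had been expressed in yeast as GST fusions and captured on glutathione beads. The pools were incubated for 30 min at room temperature with 200 nmole of a random double-stranded 16-mer DNA library in Tris/NaCl/DTT/glycerol buffer, then washed, crosslinked with 0.1% formaldehyde, proximity-ligated (BsaI/T4 ligase, 1 h, 37 °C), PCR-amplified and sequenced on an Illumina NextSeq500. Binding signal is each hexamer's read frequency for a factor divided by its frequency for the tag-only sample.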

For test [2], the target named is T2, ETV3L (Homo sapiens, UniProt Q6ZN32 1-361).
T2 sequence: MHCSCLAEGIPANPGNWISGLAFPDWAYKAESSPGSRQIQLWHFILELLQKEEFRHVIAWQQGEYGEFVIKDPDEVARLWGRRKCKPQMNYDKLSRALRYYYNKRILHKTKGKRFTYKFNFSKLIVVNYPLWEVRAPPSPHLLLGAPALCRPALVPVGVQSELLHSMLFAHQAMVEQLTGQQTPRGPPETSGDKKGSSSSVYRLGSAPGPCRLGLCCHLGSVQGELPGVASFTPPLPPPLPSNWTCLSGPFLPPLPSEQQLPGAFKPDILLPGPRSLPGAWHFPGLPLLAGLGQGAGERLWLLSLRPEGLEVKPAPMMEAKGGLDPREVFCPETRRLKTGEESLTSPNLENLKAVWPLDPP
A digest of the protocol:
as §1

In test [3] the target is T3, ETS2 (Homo sapiens, UniProt P15036 1-469).
T3 sequence: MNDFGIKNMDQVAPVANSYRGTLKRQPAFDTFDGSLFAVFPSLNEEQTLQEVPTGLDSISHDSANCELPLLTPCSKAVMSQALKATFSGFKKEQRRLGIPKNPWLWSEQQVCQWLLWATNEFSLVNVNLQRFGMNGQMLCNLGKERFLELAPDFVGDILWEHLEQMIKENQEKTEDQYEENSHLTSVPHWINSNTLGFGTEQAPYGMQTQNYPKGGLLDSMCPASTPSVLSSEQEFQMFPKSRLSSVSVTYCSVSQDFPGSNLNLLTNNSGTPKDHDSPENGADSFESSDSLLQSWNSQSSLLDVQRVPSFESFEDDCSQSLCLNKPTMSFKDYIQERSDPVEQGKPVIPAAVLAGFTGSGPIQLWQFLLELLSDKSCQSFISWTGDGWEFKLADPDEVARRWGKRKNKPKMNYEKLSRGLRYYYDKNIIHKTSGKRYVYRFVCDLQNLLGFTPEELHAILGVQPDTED
A digest of the protocol:
as §1

The target of test [4] is T4, SPDEF (Homo sapiens, UniProt O95238 1-335).
T4 sequence: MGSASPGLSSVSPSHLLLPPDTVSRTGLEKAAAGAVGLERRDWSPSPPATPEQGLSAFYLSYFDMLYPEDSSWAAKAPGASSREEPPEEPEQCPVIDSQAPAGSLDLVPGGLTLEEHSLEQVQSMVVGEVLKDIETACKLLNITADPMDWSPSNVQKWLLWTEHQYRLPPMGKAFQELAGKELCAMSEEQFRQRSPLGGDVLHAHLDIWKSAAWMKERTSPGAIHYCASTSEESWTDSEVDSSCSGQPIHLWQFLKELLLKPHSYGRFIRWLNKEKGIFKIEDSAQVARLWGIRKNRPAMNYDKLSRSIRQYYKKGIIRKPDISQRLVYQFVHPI
A digest of the protocol: as §1

Test [5] deals with T5, ETV7 (Homo sapiens, UniProt Q9Y603 1-341).
T5 sequence: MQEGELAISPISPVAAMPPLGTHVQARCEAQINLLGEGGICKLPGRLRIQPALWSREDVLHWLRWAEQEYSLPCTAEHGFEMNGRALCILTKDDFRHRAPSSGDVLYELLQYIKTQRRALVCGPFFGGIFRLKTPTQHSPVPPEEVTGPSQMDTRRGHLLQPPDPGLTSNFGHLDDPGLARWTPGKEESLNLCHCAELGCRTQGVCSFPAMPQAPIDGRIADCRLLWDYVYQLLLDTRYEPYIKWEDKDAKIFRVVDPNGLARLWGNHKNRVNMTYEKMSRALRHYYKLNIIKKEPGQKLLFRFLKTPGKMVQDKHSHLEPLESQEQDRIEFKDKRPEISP
In a few lines:
as §1

Test [6] addresses T6, ETV3 (Homo sapiens, UniProt P41162-2 1-143).
T6 sequence: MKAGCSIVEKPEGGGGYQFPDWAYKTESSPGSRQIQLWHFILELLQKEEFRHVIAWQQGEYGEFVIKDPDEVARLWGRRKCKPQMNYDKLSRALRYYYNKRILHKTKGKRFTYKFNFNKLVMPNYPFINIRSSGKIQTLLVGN
In a few lines:
as §1

Test [7] concerns the target ETV6 (Homo sapiens, UniProt P41212 1-452). A digest of the protocol:
as §1

Chain of ETV6 (P41212 whole entry): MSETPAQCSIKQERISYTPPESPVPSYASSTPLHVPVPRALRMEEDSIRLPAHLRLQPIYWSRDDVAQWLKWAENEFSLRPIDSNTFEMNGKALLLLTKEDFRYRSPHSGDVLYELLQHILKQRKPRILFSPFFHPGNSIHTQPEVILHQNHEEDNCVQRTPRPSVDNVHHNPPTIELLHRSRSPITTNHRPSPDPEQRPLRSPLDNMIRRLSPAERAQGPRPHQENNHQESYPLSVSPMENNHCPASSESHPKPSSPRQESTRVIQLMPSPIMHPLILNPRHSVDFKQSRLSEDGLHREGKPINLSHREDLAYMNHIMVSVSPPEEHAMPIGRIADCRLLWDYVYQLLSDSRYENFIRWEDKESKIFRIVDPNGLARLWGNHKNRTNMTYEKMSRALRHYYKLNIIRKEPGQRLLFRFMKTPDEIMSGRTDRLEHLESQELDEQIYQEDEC

For the sequence ATGAAG, the binding signal is 1.12 fold enrichment (6-mer frequency, TF over GST control) in test [1]; 1.05 fold enrichment (6-mer frequency, TF over GST control) in test [2]; 1.06 fold enrichment (6-mer frequency, TF over GST control) in test [3]; 1.07 fold enrichment (6-mer frequency, TF over GST control) in test [4]; 1.09 fold enrichment (6-mer frequency, TF over GST control) in test [5]; 1.03 fold enrichment (6-mer frequency, TF over GST control) in test [6]. The binding signal in test [7] is 1.03 fold enrichment (6-mer frequency, TF over GST control).
For the sequence GCCAAT, the binding signal in test [1] is 1.11 fold enrichment (6-mer frequency, TF over GST control); in test [2] it was 1.05 fold enrichment (6-mer frequency, TF over GST control); in test [3], 1.06 fold enrichment (6-mer frequency, TF over GST control); in test [4], 1.07 fold enrichment (6-mer frequency, TF over GST control); in test [5], 1.06 fold enrichment (6-mer frequency, TF over GST control); in test [6], 1.1 fold enrichment (6-mer frequency, TF over GST control).
Consider AGCTCA, for which the binding signal was 1.08 fold enrichment (6-mer frequency, TF over GST control) in test [1]; 1.08 fold enrichment (6-mer frequency, TF over GST control) in test [2]; 1.13 fold enrichment (6-mer frequency, TF over GST control) in test [3]; 1.08 fold enrichment (6-mer frequency, TF over GST control) in test [4]; 1.03 fold enrichment (6-mer frequency, TF over GST control) in test [5]; 1.15 fold enrichment (6-mer frequency, TF over GST control) in test [6]. Further, in test [7], the binding signal was 1.1 fold enrichment (6-mer frequency, TF over GST control).
On to CGAGTT, for which the binding signal in test [1] was 1.08 fold enrichment (6-mer frequency, TF over GST control); in test [2] it was 1.16 fold enrichment (6-mer frequency, TF over GST control); in test [3], 1.07 fold enrichment (6-mer frequency, TF over GST control); in test [4] it was 1.02 fold enrichment (6-mer frequency, TF over GST control); in test [5] it was 1.08 fold enrichment (6-mer frequency, TF over GST control); in test [6], 1.12 fold enrichment (6-mer frequency, TF over GST control). For the same sequence, in test [7], the binding signal was 1.13 fold enrichment (6-mer frequency, TF over GST control).
Regarding TAACAG, the binding signal is 1.05 fold enrichment (6-mer frequency, TF over GST control) in test [1]; 1.05 fold enrichment (6-mer frequency, TF over GST control) in test [2]; 1.03 fold enrichment (6-mer frequency, TF over GST control) in test [3]; 1.11 fold enrichment (6-mer frequency, TF over GST control) in test [4]; 1.09 fold enrichment (6-mer frequency, TF over GST control) in test [5]; 1.02 fold enrichment (6-mer frequency, TF over GST control) in test [6]. In addition, the binding signal in test [7] is 1 fold enrichment (6-mer frequency, TF over GST control).
With CATGTA, the binding signal in test [1] is 1.2 fold enrichment (6-mer frequency, TF over GST control); in test [2], 1.16 fold enrichment (6-mer frequency, TF over GST control); in test [3] it was 1.04 fold enrichment (6-mer frequency, TF over GST control); in test [4] it was 1.13 fold enrichment (6-mer frequency, TF over GST control); in test [5], 1.05 fold enrichment (6-mer frequency, TF over GST control); in test [6], 1.18 fold enrichment (6-mer frequency, TF over GST control). Further, in test [7], the binding signal is 1.04 fold enrichment (6-mer frequency, TF over GST control).
As for AGGTAT, the binding signal in test [1] is 1.16 fold enrichment (6-mer frequency, TF over GST control); in test [2], 1.02 fold enrichment (6-mer frequency, TF over GST control); in test [3] it was 1 fold enrichment (6-mer frequency, TF over GST control); in test [4], 1.12 fold enrichment (6-mer frequency, TF over GST control); in test [5], 1.12 fold enrichment (6-mer frequency, TF over GST control); in test [6], 1.11 fold enrichment (6-mer frequency, TF over GST control). In test [7], the binding signal is 1.01 fold enrichment (6-mer frequency, TF over GST control).
In the case of CTGAGC, the binding signal in test [1] was 1.06 fold enrichment (6-mer frequency, TF over GST control); in test [2], 1.14 fold enrichment (6-mer frequency, TF over GST control); in test [3], 1.15 fold enrichment (6-mer frequency, TF over GST control); in test [4], 1.16 fold enrichment (6-mer frequency, TF over GST control); in test [5], 1.16 fold enrichment (6-mer frequency, TF over GST control); in test [6], 1.01 fold enrichment (6-mer frequency, TF over GST control). In addition, the binding signal in test [7] is 1.16 fold enrichment (6-mer frequency, TF over GST control).

Source of the values: publication PMC7862700, “An all-to-all approach to the identification of sequence-specific readers for epigenetic DNA modifications on cytosine”.
